This is a sample that favours compounds with a hit; in the whole collection about 2.4% have one here.
Cruzain inh noDet – qHTS Assay for Promiscuous and Specific Inhibitors of Cruzain (without detergent). Cruzipain (Trypanosoma cruzi), P25779. purified cruzain, Z-FR-AMC fluorescence, no detergent. Potency, µM, inactives show max response, negative = inhibition, most hits filed as inhibitors. hit rate 2.3% among 200,000;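 also: plate controls were enzyme without inhibitor for no effect and buffer without enzyme for full effect; nearly all actives have a fitted effect of over 40% in size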
Target sequence (P25779 123-467 limits assumed): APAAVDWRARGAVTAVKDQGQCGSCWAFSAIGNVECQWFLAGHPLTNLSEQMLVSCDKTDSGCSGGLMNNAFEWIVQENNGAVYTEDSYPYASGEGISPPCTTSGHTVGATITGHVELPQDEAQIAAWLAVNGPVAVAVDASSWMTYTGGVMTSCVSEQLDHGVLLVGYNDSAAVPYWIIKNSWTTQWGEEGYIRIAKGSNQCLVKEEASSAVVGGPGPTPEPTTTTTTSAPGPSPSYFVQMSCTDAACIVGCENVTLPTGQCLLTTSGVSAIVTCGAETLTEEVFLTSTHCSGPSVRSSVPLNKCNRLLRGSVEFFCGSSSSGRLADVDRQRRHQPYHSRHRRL
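Detergent-free condition (0.00005% Triton X-100) in acetate buffer pH 5.5 with DTT. 1.5 nM enzyme and compound were pre-mixed 15 min, then 2 uM Z-FR-AMC substrate added; reaction progress from fluorescence change between first and third reads (60 s).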
Cruzain Triton – qHTS Assay for Promiscuous and Specific Inhibitors of Cruzain (with detergent); Cruzipain (Trypanosoma cruzi), P25779; hit rate 0.43% among 200,000; purified cruzain, Z-FR-AMC fluorescence, 0.01% Triton; Potency, µM, for inactives: max response, negative = inhibition, hits mostly inhibitors;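 also: plate controls were neutral wells for no effect and buffer without enzyme for full effect; nearly all actives have a fitted effect of over 40% in size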
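Compounds were screened in titration against cruzain (1.5 nM) with 0.01% Triton X-100 to counter colloidal aggregation. Activity was the AMC fluorescence increase over 60 s after adding 2 uM Z-FR-AMC at pH 5.5.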
Numbers without * were called inactive; ? = inconclusive. Calls follow the shape of the dose curve; as a rule, active = well fitted curve in the direction sought with a large enough effect; inconclusive = small, poorly fitted or top-dose-only effect, or another doubt; inactive = no such curve, though single readings can be large; an effect the other way counts as inactive or inconclusive. Potency is read from the fitted curve at half-maximal effect.

SMILES	Cruzain inh noDet	Cruzain Triton
O=C(NCc1ccncc1)Nc1cccc(Cl)c1	-2%	1%
O=C(Nc1ccc2nc(-c3ccco3)c(-c3ccco3)nc2c1)N1CCN(c2ccccn2)CC1	2.5µM*	14µM*
CCC/C=C(\CCC)C(NS(C)(=O)=O)c1ccccc1 (stereo not given)	-1%	-3%
Cc1c(Cl)cccc1NC(=O)C(C)n1nnc2sc3c(c2c1=O)CCCC3 (stereo not given)	21%	1%
CC(=O)N(OCc1ccccc1)[C@@H]1c2cc(C#N)ccc2OC(C)(C)[C@H]1O	?	-3%
CCOc1ccc2c(c1)sc(N)[n+]2Cc1cc(C)cc2cccnc12	1%	-10%
CCc1nnc(NC(=O)CSc2nc3c([nH]c4ccccc43)c(=O)n2-c2ccc(C)cc2)s1	-8%	-3%
Cc1ccccc1OCCn1cc(/C=C(\C#N)C(=O)NCc2ccco2)c2ccccc21	-15%	1%
COc1ccc(Oc2ncc3nc(-c4ccccc4)c(=O)n(Cc4cccs4)c3n2)cc1	25µM*	-1%
COc1cccc(C(=O)NCC(=O)N/N=C/c2ccc(OC(=O)c3cccs3)c(OC)c2)c1	9%	-4%
CN(C)c1ccc(NC(=O)Cn2c(SCc3ccc(F)cc3)nc3ccncc32)cc1	-4%	-6%
Cc1c(CC(=O)NCCc2ccccc2F)c(=O)oc2cc(O)c(Cl)cc12	?	-30%
Cc1ccc(NC(=O)CSc2nnc(-c3ccco3)c(-c3ccco3)n2)cc1	10µM*	25µM*
O=C(NC(C(=O)N/N=C/c1c2ccccc2cc2ccccc12)c1n[nH]c(=O)c2ccccc12)c1ccccc1 (stereo not given)	13µM*	2%
CCC(C)Nc1ccc(NC(C)CC)cc1 (stereo not given)	-19%	-4%
COc1cccc(-c2nc(N3CCN(Cc4ccccc4)CC3)c3ccccc3n2)c1O	-4%	-12%
Cc1ccccc1C(=O)NC(=S)Nc1sc2c(c1C#N)CCC(C)C2 (stereo not given)	16µM*	2%
CC(C)(C)C1CCc2c(sc(NC(=O)c3cccs3)c2C(N)=O)C1 (stereo not given)	13µM*	3%
O=C(COC(=O)c1cccc([N+](=O)[O-])c1)c1ccc(OCc2ccccc2)cc1	25µM*	-3%
Cc1ccc(C(=O)c2c(C)oc3c2C(=O)C(=O)c2ccccc2-3)cc1	?	-4%
CCOc1ccc(CNC(=O)c2cccc(NC(=O)N3CCSc4ncccc43)c2)cc1OC	-21%	-21%
COc1cccc(-c2nn3c(-c4ccccn4)nnc3s2)c1	1%	-2%
O=C(CSc1nc2ccc(Cl)cc2[nH]1)NC1CCCc2ccccc21 (stereo not given)	-1%	-10%
Cc1cc(OCc2ccc(C(=O)NN=C3CCCC3)cc2)ccc1Cl	?	-6%
O=C(CSc1nnc(-c2ccc(Cl)cc2)o1)N1CCN(c2ccccc2)CC1	16µM*	-7%
SMILES	Cruzain inh noDet	Cruzain Triton
COc1cccc(NC(=O)C2CCN(S(=O)(=O)c3c(C)noc3/C=C/c3cccs3)CC2)c1	16µM*	-3%
CCOc1ccc(OCC)c(NC(=O)C2CCCN(S(=O)(=O)c3cc(Br)cc4c3N(C(=O)CC)CC4)C2)c1 (stereo not given)	6%	-2%
O=C(Nc1cccc2cccc(NC(=O)c3ccco3)c12)c1ccco1	25µM*	-2%
Cc1cccc(-c2nc3scc(CCNS(=O)(=O)c4c(C)noc4C)n3n2)c1	11%	-4%
COc1cc(C)ccc1OCCSc1nc2ccc(NC(=O)c3ccc4c(c3)OCO4)cc2s1	6%	-3%
NC(=O)c1c(NC(=O)CSc2nc3c(c(C(F)(F)F)n2)CCc2ccccc2-3)sc2c1CCCC2	?	0%
Clc1ccc(OCCSCc2nc3ccccc3[nH]2)cc1	25µM*	?
CCNc1ncc2nc(CCc3ccccc3)c(=O)n(CCOC)c2n1	8%	0%
CCn1c(C(=O)NCc2ccc(F)cc2)cc2oc3ccccc3c21	-5%	-9%
Cc1cc(=O)oc2cc(OC(C)C(=O)N3CCOCC3)ccc12 (stereo not given)	-13%	-23%
Cc1nc(N2CCCC2)c2c(C(=O)N3CCN(c4cccc(Cl)c4)CC3)c(C)oc2n1	?	-2%
COc1ccc(CNC(=O)c2ccc3c(c2)N(Cc2ccccc2)C(=O)c2ccccc2S3(=O)=O)cc1	?	1%
CC1CCc2c(sc(NC(=O)COC(=O)c3ccccc3NCc3ccco3)c2C#N)C1 (stereo not given)	16µM*	5%
Cc1cccc(NC(=O)CN2C(=O)N/C(=C/c3ccc(C)s3)C2=O)c1	4µM*	-4%
CC1=C(C(=O)Nc2ccc(Cl)cc2)C(c2cccs2)n2nc(SCc3cccc(Cl)c3)nc2N1 (stereo not given)	3.2µM*	-1%
COc1cc(/C=c2\sc3nc(-c4ccncc4)nn3c2=O)ccc1OC(C)=O	?	-1%
CCn1c(=N)c(C(=O)NC2CCCC2)cc2c(=O)n3ccccc3nc21	-1%	-9%
Oc1ccc(Br)cc1-c1cc(-c2ccccc2F)[nH]n1	20µM*	0%
CCc1ccc(NC(=O)C(C)OC(=O)c2cccc(S(=O)(=O)N3CCc4ccccc4C3)c2)cc1 (stereo not given)	16µM*	-2%
O=C(COC(=O)c1ccc(-c2ccc([N+](=O)[O-])cc2)o1)NC(=O)NC1CCCCC1	?	-13%
N#Cc1c(NC(=S)NC(=O)c2ccccc2)sc2c1CCCC2	-24%	-3%
CC(=NCc1cccnc1)c1c(O)n(Cc2ccccc2)c(=O)[nH]c1=O	-2%	-1%
COCC(=O)N1CCC2(CCN(Cc3nccs3)CC2)CC1	0%	-1%
COC(=O)C1=C(C)NC(=S)NC1c1ccc(-c2cccc(Cl)c2)o1 (stereo not given)	25µM*	-7%
N#C/C(=C\c1ccc(Cl)cc1)c1nc2ccccc2[nH]1	2%	-5%
SMILES	Cruzain inh noDet	Cruzain Triton
Cc1ccc2nc(C3CCCN(C(=S)Nc4cccc(C)c4C)C3)[nH]c2c1 (stereo not given)	16µM*	14µM*
NC(=O)c1c(NC(=O)c2ccc(S(=O)(=O)N3CCOCC3)cc2)sc2c1CCCCC2	?	-4%
COc1cccc([C@@H]2Oc3ccc(Br)cc3C(=O)[C@H]2OC(=O)Nc2cc(OC)c(OC)c(OC)c2)c1	-4%	-5%
COc1ccc2c(c1)C(=O)[C@H](OC(=O)NS(=O)(=O)c1ccc(C)cc1)[C@@H](c1ccc(OC)c(Br)c1)O2	0%	-1%
CCOc1cccc2sc(NC(=O)c3ccc(S(=O)(=O)N4CCCc5ccccc54)cc3)nc12	2µM*	-2%
Cc1ccc(C)c(NC(=O)c2cc3c([nH]c4ccccc43)c(C)n2)c1	7.9µM*	8%
Cc1ccc(C)c(-n2nnc(C(=O)Nc3ccc(Br)cc3)c2C)c1	-8%	0%
O=C(CSc1nc(=O)[nH]c2c1CCCC2)NCc1ccc(F)cc1	2%	0%
N#C/C(=C\c1ccc(Oc2ccc(C(F)(F)F)cc2[N+](=O)[O-])cc1)c1nc2ccccc2[nH]1	?	2%
COCCNC(=O)C1(C)Oc2ccccc2NC1=O (stereo not given)	-2%	-4%
Cc1cccc(-n2c(C)cc(C(=O)C(=O)Nc3nncs3)c2C)c1	-10%	-2%
O=C(Cc1ccc(NC(=O)N2CCSc3ncccc32)cc1)NCc1cccc(Cl)c1	-5%	-10%
COC(=O)c1cc(OC)c(OC)cc1N	-24%	-2%
O=C(C1=C[C@@H]2[C@H]3C(=O)N(c4ccccc4Cl)C(=O)[C@H]3[C@@H](C(=O)c3ccc(Cl)cc3)N2C=C1)c1ccccc1	-24%	-8%

Bioassay records deposited in PubChem by National Center for Advancing Translational Sciences (NCATS).
